This is an account of results in PubChem BioAssay.

Calls of active or inactive are those of the source.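 The calls were made as follows, unless noted: active = fluorescence slope higher than the sample average by over 3 SD (cut at about -0.22 in these data, passing the limit was not always enough); inactive = the rest.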

Test [1] in a line: inhibitors of E-selectin induction by TNFa, primary screen, imaging, HUVEC, immunofluorescence, MLSMR starter and 10KST1 sets (AID 487;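 active = visually confirmed hit in the image check and inhibition above 20%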;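 as to inhibition: signal is fraction of cell area covered by stained E-selectin grains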;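 as to nuclei count: 100% = median nuclei count of all wells on the same plate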). The following applies: HUVEC TNFalpha-induced E-selectin immunofluorescence imaging, at 2 µM; inhibition: stronger effect = higher value; nuclei count: measured here: cell number, toxicity.
Test [2] in a line: DUSP6 inhibitors restoring Erk phosphorylation by chemical complementation, primary imaging in DUSP6-transfected HeLa (AID 609;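 active = compounds giving at least 50% inhibition in the cell-based MKP-3 phosphatase rescue imaging test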;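 as to inhibition: phospho-Erk level distribution per well compared with pooled transfected vehicle control wells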). The following applies: HeLa MKP-3 transfected, phospho-Erk imaging KS statistic, at 10 µM, cells stimulated with TPA for 15 min.
For test [3], the target named is Dual specificity protein phosphatase 6 (Homo sapiens) (UniProt Q16828). The test is described as above. The following applies: HeLa MKP-3 transfected, phospho-Erk imaging KS statistic; at 10 µM; stronger effect = higher value; cells stimulated with TPA for 15 min.
Dual specificity protein phosphatase 6 (Homo sapiens), sequence (Q16828 whole entry, looked up): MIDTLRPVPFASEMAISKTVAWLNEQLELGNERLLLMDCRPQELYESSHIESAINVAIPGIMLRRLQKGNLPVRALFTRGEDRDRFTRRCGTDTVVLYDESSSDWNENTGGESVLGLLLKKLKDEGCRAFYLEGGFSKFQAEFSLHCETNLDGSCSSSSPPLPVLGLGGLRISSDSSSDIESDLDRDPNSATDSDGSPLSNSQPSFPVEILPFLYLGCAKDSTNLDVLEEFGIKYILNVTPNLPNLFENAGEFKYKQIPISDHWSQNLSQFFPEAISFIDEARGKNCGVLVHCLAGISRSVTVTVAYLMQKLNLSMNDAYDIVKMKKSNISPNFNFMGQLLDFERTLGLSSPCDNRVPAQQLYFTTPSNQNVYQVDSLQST
The target in test [4] is Voltage-gated potassium channel subunit beta-2 (Rattus norvegicus) (UniProt P62483). The test is described as follows: KvBeta enzyme negative modulators, primary screen, biochemical, NADPH fluorescence (AID 622).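 Also: slope of raw intensity against log time taken from 70 to 1610 s.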 The following applies: recombinant KvBeta, 4-cyanobenzaldehyde reduction, at 10 µM, stronger effect = higher value.
Voltage-gated potassium channel subunit beta-2 (Rattus norvegicus), sequence (P62483 whole entry, looked up): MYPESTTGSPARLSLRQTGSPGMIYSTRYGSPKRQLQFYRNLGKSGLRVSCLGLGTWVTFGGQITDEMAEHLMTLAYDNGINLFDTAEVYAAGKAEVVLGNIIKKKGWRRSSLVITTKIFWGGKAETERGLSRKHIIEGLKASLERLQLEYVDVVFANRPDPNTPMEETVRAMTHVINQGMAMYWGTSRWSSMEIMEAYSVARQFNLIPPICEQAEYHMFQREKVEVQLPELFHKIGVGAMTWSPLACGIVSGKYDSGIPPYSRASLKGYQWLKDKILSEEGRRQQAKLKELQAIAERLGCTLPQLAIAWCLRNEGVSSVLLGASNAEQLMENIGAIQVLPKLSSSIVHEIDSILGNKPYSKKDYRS
The target is the same in test [5]. The test is described as follows: KvBeta positive modulators, primary screen, biochemical, NADPH fluorescence (AID 623;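 active = NADPH fluorescence slope more negative than the mean of all samples by about 3 SD, 99.7% confidence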;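 also: fluorescence intensity change per second fitted from 20 to 320 s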). The following applies: Recombinant KvBeta, NADPH fluorescence decrease slope, 10 min; at 10 µM; stronger effect = lower value.
For test [6], the target named is Alpha-2C adrenergic receptor (Homo sapiens) (UniProt P18825). The test is described as follows: modulators of alpha2C/GIRK thallium flux, primary screen, cell-based, HEK293 alpha2C/GIRK1/2 (AID 624;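 active = fluorescence slope after compound addition differing from the mean of all screened samples at 99.7% confidence, in either direction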;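 also: slope of fluorescence ratio to pre-addition baseline per second over 15 to 24 s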). The following applies: thallium flux BTC fluorescence, at 10 µM, actives lie on both sides.
Alpha-2C adrenergic receptor (Homo sapiens), sequence (P18825 whole entry, looked up): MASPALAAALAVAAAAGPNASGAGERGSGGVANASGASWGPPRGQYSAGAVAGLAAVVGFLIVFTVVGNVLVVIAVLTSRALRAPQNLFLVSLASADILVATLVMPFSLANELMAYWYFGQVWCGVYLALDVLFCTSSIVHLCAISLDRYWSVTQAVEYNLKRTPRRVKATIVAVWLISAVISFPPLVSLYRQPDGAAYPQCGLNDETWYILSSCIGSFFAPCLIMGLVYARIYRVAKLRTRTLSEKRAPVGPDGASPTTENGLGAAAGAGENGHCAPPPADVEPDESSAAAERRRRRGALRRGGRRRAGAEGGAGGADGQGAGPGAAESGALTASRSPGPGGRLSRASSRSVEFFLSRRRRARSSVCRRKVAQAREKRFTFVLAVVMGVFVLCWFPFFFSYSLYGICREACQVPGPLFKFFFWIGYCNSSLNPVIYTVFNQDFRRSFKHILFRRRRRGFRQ
A short description of test [7]: inhibitors of Sendai virus-induced IRF3 signaling, primary screen, TLR/RLR signaling modifier project, cell-based, Sendai virus stimulus, luciferase, 10K MLSCN set (AID 602276;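 active = inhibition at or above 50% at 10 µM; inactive = inhibition below 50%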;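 also: firefly luciferase from ISG56 promoter only with Renilla not read in this screen; 0% = Sendai virus plus DMSO and 100% = medium plus DMSO without virus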). The following applies: HEK293 RL24 IRF3 luciferase reporter, at 10 µM, stronger effect = higher value. For orientation: In a reporter assay the amount or activity of a reporter protein is the signal.
Test [8] can be described thus: inhibitors of poly I:C-induced TLR3 signaling, primary screen, cell-based, poly I:C stimulus, luciferase, 10K MLSCN set (AID 602277;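 active = inhibition of the reporter signal at or above 50%; inactive = inhibition below 50%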). The following applies: HEK293-TLR3 RL24 IRF3 luciferase reporter, at 10 µM, stronger effect = higher value.
Test [9] can be described thus: inhibitors of mutant huntingtin aggregation, primary screen, imaging, exon1htt(103Q)mCFP cells, high-content imaging (AID 483;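 active = visual image review flags a hit and inhibition of aggregation exceeds 20%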;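 also: compound exposure lasted 3 days before fixation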;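 as to nuclei count: percent of the per-plate median nuclei count of sample wells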). The following applies: exon1htt(103Q)mCFP cell line, aggregate imaging, at 2 µM; inhibition of aggregation: stronger effect = higher value; nuclei count: measured here: cell count, toxicity.
Test [10] has as its target Muscarinic acetylcholine receptor M4 (Homo sapiens) (UniProt P08173). The test is described as follows: compounds altering M4/GIRK thallium flux, either direction, primary screen, M4 allosteric agonist project, cell-based, HEK293 M4/GIRK, BTC-AM (AID 625;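 active = fluorescence slope after compound addition differing from the mean of all tested samples at 99.7% confidence, mostly higher but some lower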;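 also: thallium influx through GIRK channels coupled to M4 in HEK293 cells with BTC-AM dye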). The following applies: at 10 µM, actives lie on both sides.
Test [11] in a line: inhibitors of larval lipid processing in zebrafish, primary screen, whole organism, PED6 fluorescence, gall bladder and intestine (AID 686;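 active = a full or partial loss of lipid-probe fluorescence in the fish gall bladder, intestine or both, judged by eye; inactive = no fluorescence loss, or compound toxic to the fish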;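 also: larvae 5 to 7 days old with five fish per well; signal comes from phospholipase A2 cleavage of quenched PED6 carried via bile; overnight exposure to compound and PED6 before scoring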). The following applies: Zebrafish larvae PED6 lipid processing, fluorescence scoring; screened at 20 µM (by protocol).
Test [12] in a line: inhibitors of Chlamydomonas gravitaxis, primary screen, whole organism, Chlamydomonas reinhardtii, WT vs cilia-less mutant, absorbance, 96-well (AID 463189;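 active = inhibition at or above 50% relative to wild type and mutant plate controls; inactive = inhibition below 50%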;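 also: 0% = wild type cc124 cells in DMSO and 100% = ciliumless bld1 mutant cells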). The following applies: OD600 absorbance, 2 days, at 10 µM, stronger effect = higher value.
The mark [13] stands for this setting: measured here: cell density z-score.
[14] abbreviates: measured here: nuclear c-Myc green intensity z-score.
Setting [15] is: measured here: nuclear pErk red intensity z-score, stronger effect = higher value.

Muscarinic acetylcholine receptor M4 (Homo sapiens), sequence (P08173 whole entry, looked up): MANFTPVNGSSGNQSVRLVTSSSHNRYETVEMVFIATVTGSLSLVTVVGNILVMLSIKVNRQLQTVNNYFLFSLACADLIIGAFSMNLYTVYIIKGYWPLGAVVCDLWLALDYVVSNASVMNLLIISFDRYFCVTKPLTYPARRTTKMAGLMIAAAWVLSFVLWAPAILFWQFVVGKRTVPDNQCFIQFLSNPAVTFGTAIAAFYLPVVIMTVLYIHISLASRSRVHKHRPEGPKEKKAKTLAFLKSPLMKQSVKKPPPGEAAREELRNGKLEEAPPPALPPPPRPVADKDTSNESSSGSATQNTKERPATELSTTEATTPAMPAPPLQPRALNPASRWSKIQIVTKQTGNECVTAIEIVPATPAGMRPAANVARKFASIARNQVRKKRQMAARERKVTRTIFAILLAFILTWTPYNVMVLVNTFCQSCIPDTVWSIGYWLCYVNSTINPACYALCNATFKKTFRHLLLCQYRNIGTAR

Turning to `CN(C)CCOC(c1ccccc1)c1ccccc1` (tested in a mixture with another compound), the inhibition (as a rule, the change of the read-out against control, counted positive when it falls) is -105% (inactive) in test [1], 13.3% (inactive) in [3], 23.9% (inactive) in [7] and 33.9% (inactive) in test [8]. In test [1], this molecule came in with a nuclei count of 131%. For the same molecule, the values for the z-score in test [2] (setting [13]), in [2] (setting [14]) and in test [2] (setting [15]) were 0.752, 0.00544 and -0.839, respectively. Moreover, in test [4], the fluorescence slope was -0.486 (inactive). Besides, the NADPH fluorescence slope in test [5] was -8.1e-06 (inactive). Further, the slope in test [6] is 0.00507 (inactive).
Consider `Clc1ccc(-c2nnc3sc(-c4ccc(Br)o4)nn23)cc1`, for which the inhibition of aggregation in [9] was 10.6% (inactive). For the same molecule, the nuclei count in test [9] is 97.9%; in [1], 181%. Moreover, the inhibition was -136% (inactive) in [1], 6.08% (inactive) in test [7] and -13% (inactive) in test [8]. The fluorescence slope in [4] was -0.346 (inactive). Besides, the NADPH fluorescence slope in test [5] is 2.1e-05 (inactive). Further, the slope in test [6] was 0.0087 (inactive).
Take `CN(C)CCOC(c1ccccc1)c1ccccc1`: the inhibition in [1] is -7% (inactive); in test [3], 5.42% (inactive); in test [7], 11.6% (inactive); in test [8], 38.5% (inactive). This molecule also returned a nuclei count in [1] of 124%. The z-score in test [2] (setting [13]) is -0.686; in [2] (setting [14]), 0.456; in [2] (setting [15]) it was 0.78. For the same molecule, in [4], the fluorescence slope is -0.465 (inactive). In addition, the NADPH fluorescence slope in test [5] was -4.4e-05 (inactive). Also, the slope in [6] was 0.00555 (inactive).
As for `CCCNC(=O)C1CN(S(=O)(=O)c2ccccc2)CCN1S(=O)(=O)c1ccccc1` (stereo not given), the fluorescence slope in [4] is -0.512 (inactive). In test [5], the NADPH fluorescence slope was -3.4e-05 (inactive). Further, the slope in test [6] is 0.00614 (inactive). In addition, the results for the inhibition in [7] and in test [8] were 9.56% (inactive) and 19% (inactive), respectively.
As to `CC(C)c1nc2sc3c(c2c(=O)o1)CCCC3`, the inhibition in [1] is -11.8% (inactive); in test [3] it was 13.2% (inactive); in test [12], 22.9% (inactive). Also, the nuclei count in test [1] was 143%. Besides, the z-score in [2] (setting [13]) is -0.957; in [2] (setting [14]) it was 1.42; in test [2] (setting [15]), 1.08. Also, the fluorescence slope in test [4] was -0.376 (inactive); in [10], 0.00562 (inactive). Also, in test [5], the NADPH fluorescence slope was -6.4e-05 (inactive). Besides, the molecule was classed as inactive in test [11].
On to `CC(=O)N1CCc2cc(S(=O)(=O)NCCC(=O)NC3CCCc4ccccc43)ccc21` (stereo not given), for which the fluorescence slope in test [4] was -0.388 (inactive). Moreover, in test [5], the NADPH fluorescence slope was -4e-05 (inactive). In addition, the slope in [6] was 0.00543 (inactive). Also, the outcome in [11] was inactive. Moreover, the inhibition in test [7] was -3.18% (inactive); in [8], -2.7% (inactive).
With `COc1ccc(CN2CC(C(=O)NCc3ccccn3)CC2=O)cc1` (stereo not given), the fluorescence slope in test [4] was -0.582 (inactive); in test [10] it was 0.00691 (inactive). For the same molecule, the NADPH fluorescence slope in test [5] was -2.5e-07 (inactive). The results for the inhibition in test [7] and in [8] were 14.9% (inactive) and 23.4% (inactive), respectively.
On to `CC(=O)Oc1oc(-c2ccccc2)nc1/C=N/c1ccccn1`, for which the figures for the inhibition in [1], in test [3] and in [12] were -20.4% (inactive), 7.48% (inactive) and -3.91% (inactive), respectively. Also, in test [1], the nuclei count was 147%. For the same molecule, the z-score in test [2] (setting [13]) was -0.443; in [2] (setting [14]), 1.34; in test [2] (setting [15]), 0.905. The fluorescence slope in test [4] is -0.383 (inactive); in [10] it was 0.00577 (inactive). Besides, in test [5], the NADPH fluorescence slope was -5.8e-05 (inactive). Also, the call in test [11] was inactive.
For `O=C(CSc1nc2c(sc3ccccc32)c(=O)n1Cc1ccco1)NCC1CCCO1` (stereo not given), the values for the fluorescence slope in test [4] and in [10] were -0.58 (inactive) and 0.00708 (inactive), respectively. Moreover, the NADPH fluorescence slope in test [5] is -4.5e-05 (inactive). Further, the values for the inhibition in test [7] and in [8] were 19.7% (inactive) and 20.3% (inactive), respectively.
Regarding `COc1ccc(CNC(=O)COC(=O)c2n[nH]c3ccccc23)cc1OC`, the inhibition of aggregation in [9] was -22.1% (inactive). For the same molecule, the nuclei count was 108% in [9] and 171% in test [1]. In addition, the inhibition in test [1] was -287% (inactive); in [7], 6.09% (inactive); in [8], -3.54% (inactive). Moreover, the fluorescence slope in test [4] is -0.382 (inactive). In addition, the NADPH fluorescence slope in test [5] was 1.4e-05 (inactive). For the same molecule, in test [6], the slope was 0.00438 (inactive).
Turning to `COc1ccc[nH]c1=O`, the values for the inhibition in [1], in [3] and in test [12] were -53.5% (inactive), 11.3% (inactive) and 14.4% (inactive), respectively. For the same molecule, the nuclei count in test [1] was 156%. For the same molecule, the values for the z-score in test [2] (setting [13]), in [2] (setting [14]) and in [2] (setting [15]) were -0.586, 0.536 and -1.08, respectively. Besides, the fluorescence slope in test [4] is -0.41 (inactive); in [10], 0.00623 (inactive). Moreover, in [5], the NADPH fluorescence slope was -4.9e-05 (inactive). Further, the result in [11] was inactive.
In the case of `O=C(NC1CCCCCC1)C1c2ccccc2C(=O)N1Cc1cccnc1` (stereo not given), the fluorescence slope in test [4] was -0.575 (inactive). Besides, the NADPH fluorescence slope in [5] is 1.2e-05 (inactive). Moreover, in test [6], the slope is 0.00527 (inactive). Further, the inhibition is 1.87% (inactive) in [7] and 17.1% (inactive) in test [8].
Take `Cn1c(=O)[nH]c2cc3ccccc3cc21`: the fluorescence slope is -0.527 (inactive) in [4] and 0.00589 (inactive) in [10]. The NADPH fluorescence slope in test [5] is -6.1e-05 (inactive). Also, the inhibition was 4.54% (inactive) in test [7] and 5.31% (inactive) in test [8].
Regarding `COc1ccc(CSc2nnc(C)n2N)cc1Br`, the results for the inhibition in test [1], in [3] and in test [12] were -82.3% (inactive), 13.2% (inactive) and 5.58% (inactive), respectively. The nuclei count in [1] was 182%. For the same molecule, the z-score is 1.41 in test [2] (setting [13]), -2.02 in test [2] (setting [14]) and 0.078 in [2] (setting [15]). Further, the figures for the fluorescence slope in [4] and in test [10] were -0.395 (inactive) and 0.00742 (inactive), respectively. Moreover, the NADPH fluorescence slope in test [5] is -5.4e-05 (inactive). Further, in test [11], the molecule was called inactive.
